Data taken from PubChem BioAssay AID743258 (The Scripps Research Institute Molecular Screening Center, 2014).
About 100 (3%) of roughly 3,300 compounds were called active. Rule as the data show it: active = inhibition above about 9.5%; inactive = the rest. The list is a sample of the results.

The compounds below were run against 1-phosphatidylinositol 4,5-bisphosphate phosphodiesterase gamma-1 (Homo sapiens) (UniProt P19174) (assay: human PLCG1 activity blockade – biochemical, fluorescence, counter-screen for PLC-beta3 inhibitor project (AID 743258)). Conditions: purified PLC-gamma1, fluorogenic substrate, at 12.3 µM, stronger effect = higher value.
Sequence of 1-phosphatidylinositol 4,5-bisphosphate phosphodiesterase gamma-1 (Homo sapiens) (P19174 whole entry, looked up): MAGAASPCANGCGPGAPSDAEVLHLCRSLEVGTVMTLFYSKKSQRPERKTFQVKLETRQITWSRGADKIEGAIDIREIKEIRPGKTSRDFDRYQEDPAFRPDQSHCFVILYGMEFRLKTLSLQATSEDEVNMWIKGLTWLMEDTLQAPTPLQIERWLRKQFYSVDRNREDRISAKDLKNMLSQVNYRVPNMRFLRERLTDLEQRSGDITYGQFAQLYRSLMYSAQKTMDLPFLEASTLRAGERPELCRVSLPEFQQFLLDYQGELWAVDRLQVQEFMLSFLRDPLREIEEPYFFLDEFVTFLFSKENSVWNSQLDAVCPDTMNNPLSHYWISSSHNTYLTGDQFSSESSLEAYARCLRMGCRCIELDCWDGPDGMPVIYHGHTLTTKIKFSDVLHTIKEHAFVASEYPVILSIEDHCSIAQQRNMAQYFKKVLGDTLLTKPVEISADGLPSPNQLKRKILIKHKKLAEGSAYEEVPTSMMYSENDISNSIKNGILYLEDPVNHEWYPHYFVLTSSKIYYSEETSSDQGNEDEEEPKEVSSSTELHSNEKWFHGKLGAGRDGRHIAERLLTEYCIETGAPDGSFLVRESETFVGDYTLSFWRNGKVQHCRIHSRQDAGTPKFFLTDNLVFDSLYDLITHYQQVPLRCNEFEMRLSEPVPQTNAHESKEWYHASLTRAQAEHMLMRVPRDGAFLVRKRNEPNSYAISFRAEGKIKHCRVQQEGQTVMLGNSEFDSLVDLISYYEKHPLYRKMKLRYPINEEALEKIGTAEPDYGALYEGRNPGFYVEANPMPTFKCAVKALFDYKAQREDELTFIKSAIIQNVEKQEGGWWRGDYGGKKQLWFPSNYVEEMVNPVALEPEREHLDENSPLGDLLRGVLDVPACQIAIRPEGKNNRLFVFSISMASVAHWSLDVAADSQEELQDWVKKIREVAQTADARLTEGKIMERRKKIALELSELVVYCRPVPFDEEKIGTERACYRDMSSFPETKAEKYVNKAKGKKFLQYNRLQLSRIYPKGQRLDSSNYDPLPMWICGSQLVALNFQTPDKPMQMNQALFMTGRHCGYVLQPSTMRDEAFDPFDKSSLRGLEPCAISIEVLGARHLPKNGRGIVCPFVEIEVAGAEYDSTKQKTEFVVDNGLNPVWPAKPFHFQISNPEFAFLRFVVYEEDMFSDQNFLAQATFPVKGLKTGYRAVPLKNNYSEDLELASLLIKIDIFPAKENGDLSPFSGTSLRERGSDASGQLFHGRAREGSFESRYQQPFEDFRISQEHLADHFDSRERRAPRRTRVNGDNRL

| Compound | inhibition |
| --- | --- |
| Cc1ccc(Cn2ccc(NC(=O)C3C4CCC(C4)C3C(=O)O)n2)cc1 (stereo not drawn) | 6.33% (inactive) |
| COc1ccc(CCNC(=O)COC(=O)Cc2ccccc2F)cc1 | -5.86% (inactive) |
| C=CCn1c(SCn2nnc3ccccc3c2=O)nnc1-c1ccc(Cl)cc1 | -4% (inactive) |
| O=S(=O)(c1ccc(F)cc1)N1CCN(C(=S)NC2CCCC2)CC1 | -7.54% (inactive) |
| CC(C)(C)c1ccc(C(=O)Nc2cc(Cl)c(Br)cc2C(=O)O)cc1 | -7.48% (inactive) |
| COc1ccc(NC(=O)c2ccc(OC)cc2)cc1 | -6.63% (inactive) |
| Cc1ccc(NC(=S)N(Cc2ccco2)C(C)c2cccs2)cc1 (stereo not drawn) | -3.86% (inactive) |
| O=C(Nc1cccc([N+](=O)[O-])c1)Nn1cnnc1 | 0.91% (inactive) |
| O=C(/C=C/c1c(F)cccc1Cl)Nc1nn[nH]n1 | -8.5% (inactive) |
| C/C(CC(C)C)=N\Oc1nc(C)cc(C)n1 | -8.49% (inactive) |
| COc1ccccc1C(=O)N1C(CC(=O)Nc2ccccc2C)C(=O)NC2CCCCC21 (stereo not drawn) | -4.18% (inactive) |
| Cc1cc2nc(SCCN3CCOCC3)[nH]c2cc1C | -0.23% (inactive) |
| O=C(NC12CC3CC(CC(C3)C1)C2)N1CCCC(CO)C1 (stereo not drawn) | -3.42% (inactive) |
| COc1ccc(/C=C2\N=C3CCCN3C2=O)cc1 | -0.94% (inactive) |
| O=C(C(c1ccccc1)c1ccccc1)N1CCN(CC(O)COc2ccccc2)CC1 (stereo not drawn) | 0.93% (inactive) |
| CC(C)n1c(CN2CCN(Cc3ccccc3)CC2)nc2ccccc21 | -8.55% (inactive) |
| CCOC(=O)N1CCC(c2cc(=O)n(-c3ccccc3)[nH]2)CC1 | 2.8% (inactive) |
| COc1ccc(S(=O)(=O)N2CCC(C(=O)OCC(=O)c3ccccc3)CC2)cc1[N+](=O)[O-] | 8.79% (inactive) |
| COCCNC(=O)C(c1ccc(O)cc1)N(C(=O)CCC(=O)Nc1nccs1)c1ccc(C)cc1 (stereo not drawn) | 0.09% (inactive) |
| Cc1c(C#N)c2ncn(CC#N)c(=O)c2n1-c1ccccc1 | -8.35% (inactive) |
| CCCCNc1ccc(C(=O)Nc2cccc(C)n2)cc1[N+](=O)[O-] | -2.76% (inactive) |
| O=C(NCc1ccc(F)cc1F)[C@@H]1CCCN1C(=O)[C@@H]1CCCN1C(=O)c1cccc(Cl)c1 | -4.84% (inactive) |
| O=c1c([N+](=O)[O-])cc(C(F)(F)F)cn1Cc1cccc(Cl)c1 | 8.36% (inactive) |
| O=C(NCc1cccnc1)c1cc(C2CCCCN2C(=O)CCc2ccccc2)on1 (stereo not drawn) | -6.35% (inactive) |
| CCn1c(SCC(C)=O)nc2sc3c(c2c1=O)CCCC3 | -3.1% (inactive) |
| C[C@H](C(=O)N(C)c1ccccc1)[C@@H](O)c1ccc2ccccc2c1 | -5.46% (inactive) |
| O=[N+]([O-])c1cc(C(F)(F)F)ccc1NN=C1CCCC1 | 8.96% (inactive) |

| Compound | inhibition |
| --- | --- |
| CCOc1ccc(OCC)c(NC(=O)CSc2nnc(Cn3cnc4ccccc43)n2C)c1 | -2.36% (inactive) |
| O=C1CS(=O)CN1c1ccc(Oc2ccccc2)cc1 (stereo not drawn) | 24.1% (active) |
| Cc1ccc(/C=N/NC(=O)CSc2nc3ccccc3o2)cc1 | -5.43% (inactive) |
| N#C[C@]1(S(=O)(=O)c2ccccc2)C[C@@H]2ON=C(c3cccc(Br)c3)[C@@H]2C1 | -2.59% (inactive) |
| CN(C)/C=C(/C(=O)c1ccc(Cl)cc1)S(=O)(=O)c1ccccc1 | -4.31% (inactive) |
| CCCCn1c(SCC(=O)N2CCCC2=O)nc2cc(S(N)(=O)=O)ccc21 | -2.51% (inactive) |
| O=C(CSc1ncn[nH]1)N/N=C/c1ccc(F)cc1 | 0.56% (inactive) |
| CCOc1ccc(NC(=O)[C@H](C)NC(=O)C2CC(=O)N(c3ccc(OC)cc3)C2)cc1 (stereo partly drawn) | -8.84% (inactive) |
| N#Cc1c(NC(=O)C2CCCO2)sc2c1CCCCC2 (stereo not drawn) | -9.66% (inactive) |
| FC(F)(F)c1cnc(Oc2ccccc2-c2nnc(-c3ccc(Cl)cc3)o2)c(Cl)c1 | -5.48% (inactive) |
| Clc1ccc(C2[C@H]3CN(CC4CCCCC4)[C@H](c4ccccc4)C34CC2(c2cccnc2)C4)cn1 (stereo partly drawn) | -4.79% (inactive) |
| CN(C(=O)c1ccc(NC(=O)Cc2cccc(NC(=O)C3CCN(C(=O)c4ccccc4)CC3)c2)cc1)C1CC1 | -5.36% (inactive) |
| COc1ccc(C(N)c2csc(NC(=O)Nc3cccc(C(F)(F)F)c3)n2)cc1 (stereo not drawn) | -0.69% (inactive) |
| CCOc1ccccc1NC(=O)c1cccnc1 | -8.44% (inactive) |
| Nn1cnnc1N/N=C/c1cc([N+](=O)[O-])c(Cl)cc1Cl | -3.65% (inactive) |
| CCOC(=O)Nc1ccc(NC(=O)OCC)cc1 | 5.66% (inactive) |
| CCn1c(/C=C/Nc2ccccc2)[n+](CC)c2ccc(C(=O)OCC(F)(F)F)cc21 | -14.3% (inactive) |
| CN(C)S(=O)(=O)c1cccc(NC(=O)COC(=O)C2(c3ccccc3F)CCCC2)c1 | -1.97% (inactive) |
| Cc1cc(NC(=O)c2ccc(F)cc2)ccc1NC(=O)c1ccco1 | -0.11% (inactive) |
| CCOC(=O)C1CCN(C(=O)c2ccccc2N(C)S(=O)(=O)c2ccccc2)CC1 | -3.46% (inactive) |
| COc1cc(NC(=O)COC(=O)c2ccc([N+](=O)[O-])s2)cc(OC)c1OC | -0.3% (inactive) |
| C=CCOc1ccc(Cl)cc1CNCCCN1CCOCC1 | 2.7% (inactive) |
| O=C(CCNS(=O)(=O)c1ccc(Br)cc1)NCC1CCCO1 (stereo not drawn) | -3.55% (inactive) |
| O=C(CSc1nnc(-c2ccncc2)n1C1CCCCC1)Nc1ccccc1 | -6.62% (inactive) |
| O=C1c2ccccc2S(=O)(=O)N1CC(O)Cn1c2ccccc2c2ccccc21 (stereo not drawn) | 2.37% (inactive) |
| CCN(CC)Cc1csc2ccc(Br)cc12 | -2.99% (inactive) |
